Assay results taken from PubChem BioAssay (NCI).
The panel holds about 83,000 compounds, 20% with a hit somewhere; the sample as a whole holds those more often.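 Results are percent growth after 48 hours of single-concentration exposure. 100 means growth as in untreated cells, lower positive values show inhibition; negative values down to -100 show cell death.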 A number with no mark means an inactive call. Calls of active or inactive are those of the source. How the source made its calls: active means growth percent below 10; inactive means the rest.

What follows are compounds tested on HOP-62 NSCLC (assay: NCI-60 one-dose screen, 48 h (100 = growth as untreated, 0 = no growth, -100 = all killed)). Conditions: 10 µM unless noted.

Row | SMILES | growth
1 | CCOC(=O)c1ccc2c(c1)[n+](=O)c(C(C)=O)c(C(F)(F)F)n2[O-] | 25.5%
2 | COc1ccc2c(O)cc3c(c2c1)[C@H](CCl)CN3C(=O)c1cc2cc(NC(=O)CCN3CCOCC3)ccc2[se]1 | -79.7% (active)
3 | O=C(/C=C/C12c3ccccc3C(c3ccccc31)C1C(=O)NC(=O)C12)c1cccs1 (stereo not drawn) | 41.3%
4 | O=C1c2cccnc2C(=O)c2c1c(C(=O)OCCCN1CCOCC1)c1ccccn21 | -25.6% (active)

Each compound was assayed on NCI-H460 lung in the same assay as above. Conditions: 10 µM unless noted.

Row | SMILES | growth
5 | Cc1ccc(OCCOCCOCCOCCOc2ccc(C)n(O)c2=S)c(=S)n1O | 1.54% (active)
6 | CCN(CC)CCCC(Nc1c2ccc(Cl)cc2nc2ccc(OC)cc12)c1ccncc1 (stereo not drawn) | 66%
7 | COc1cccc(C2C3=C(COC3=O)N(CCO)c3cc4c(cc32)OCCO4)c1 (stereo not drawn) | 5.46% (active)
8 | CN(C)CC1C(=O)O[C@H]2[C@H]1CC/C(COC(=O)NCc1ccc(Cn3c(=O)sn(CCCI)c3=O)cc1)=C\CC[C@@]1(C)O[C@@H]21 (stereo partly drawn) | 100%
9 | CC(C)=CC(=O)C1C(=O)c2ccccc2C1=O | 102%
10 | Cn1cc(-c2ccc3c(Nc4cccc(NC(=O)Nc5cccc(F)c5)c4)ncnc3c2)cn1 | 29.1%
11 | COc1cc2c(c(OC)c1OC)C(=O)CC(c1cccc(C(=O)Nc3ccc(Br)cc3)c1)O2 (stereo not drawn) | 78.8%
12 | COc1cc2nc3cc([N+](=O)[O-])ccc3c(NCCCNCCO)c2cc1OC | -39% (active)
13 | CCOC(=O)C1=CCC(n2cc(F)c(=O)[nH]c2=O)O1 (stereo not drawn) | 97.8%
14 | Cc1nc2sc(C(=O)Nc3ccccc3)c(N)c2cc1C(O)c1ccccc1 (stereo not drawn) | 4.01% (active)
15 | C=C(CNCCO)[C@@H]1CC[C@]2(CO)CC[C@]3(C)[C@H](CC[C@@H]4[C@@]5(C)CCC(NCCO)C(C)(C)[C@@H]5CC[C@]43C)[C@@H]12 (stereo partly drawn) | 50.3%
16 | COC(=O)CCc1c(/C=C2\N=C(c3ccc[nH]3)C=C2OC)[nH]c(C)c1C(=O)OCc1ccccc1 | 12.4%
17 | CSc1nc(N)c2c(n1)NC(c1ccccc1)C1CCc3ccccc3C1=N2 (stereo not drawn) | 57.3%
18 | CC(CN)[C@@H]1CC[C@]2(CO)CC[C@]3(C)[C@H](CC[C@@H]4[C@@]5(C)CCC(NCCO)C(C)(C)[C@@H]5CC[C@]43C)[C@@H]12 (stereo partly drawn) | 4.46% (active)
19 | O=S(=O)(c1ccc(NCSc2nc3ccccc3s2)cc1)c1ccc(NCSc2nc3ccccc3s2)cc1 | 104%
20 | COc1ccc(Cn2cc(C(=O)N=Nc3c(O)[nH]c4ccc(Br)cc34)nn2)cc1 | 111%
21 | Oc1ccc(C(c2ccc(O)cc2)c2ccc(Cl)cn2)cc1 | 103%
22 | O=C(Nc1cccc(Cn2c(=O)[nH]c3ccc(Oc4ncccn4)cc3c2=O)c1)c1cccc(Cl)c1 | 57.7%
23 | Cc1ccc(C(=O)Nc2ccc(CN3CCN(C)CC3)c(C(F)(F)F)c2)cc1C#Cc1cnc(N)c2ccccc12 | -86.8% (active)
24 | C[C@H]1c2ccccc2CN1CCCOc1cc2c(cc1OCC1CC1)C1(CCCC1)C(N)=N2 | 38.5%

Row | SMILES | growth
25 | CC1=C2[C@@H](CC1)[C@]1(C)O[C@@](C(C)C)(C[C@H]1OC(=O)CO)[C@H]2OC(=O)CCCc1ccccc1 | 68%
26 | Oc1ccc(Cc2ccc(O)c3ncccc23)c2cccnc12 | 7.23% (active)
27 | C=C(c1ccc(OC)c(/C=C/C(=O)c2cc(OC)c(OC)c(OC)c2)c1)c1cc(OC)c(OC)c(OC)c1 | -30.6% (active)
28 | COc1ccc(-c2nc(SCCC(C)C)nc(N/N=C(/C)c3ccc(N)cc3)c2C#N)cc1 | 101%
29 | CCCCC1=C(Br)C(=O)c2ncccc2C1=O | 105%
30 | COc1ccc(/C(C)=C(\c2ccc(Cl)cc2)c2ccc(OCCCN(C)C)cc2)cc1 | 40.2%
31 | CC(=O)/C(Br)=C/c1ccc(Br)o1 | 105%
32 | CC(C)n1nc(-c2ccc3oc(N)nc3c2)c2c(N)ncnc21 | 5.28% (active)
33 | CCCNNC(=O)c1ccc(CNC(=O)/C=C/c2ccccc2)cc1 | 40.2% [2.5 µM]
34 | O=C(Nc1ncc(Cc2ccc(Cl)cc2)s1)C1=NCCCCN1 | 106%
35 | COc1cc2c(c(OC)c1OC)CCC(c1cccc(C(=O)Nc3ccc([N+](=O)[O-])cc3)c1)O2 (stereo not drawn) | 58.8%
36 | C=CCn1c(SCC(=O)Nc2ccc(C(=O)/C=C/c3ccc(Cl)cc3)cc2)nnc1-c1ccccc1 | 106%
37 | c1ccc(Cn2cc3c(c2)-c2nc(Nc4ccccc4)ncc2CC3)cc1 | 82.7% [100 µM]
38 | Clc1nc(N2CCC[N+]3(CC2)CC[N+]2(CCCNCC2)CC3)nc(N2CCC[N+]3(CC2)CC[N+]2(CCCNCC2)CC3)n1 (stereo not drawn) | 76.8%
39 | C#C[C@]1(O)CC[C@H]2[C@@H]3CC=C4c5sc(-c6ccccc6)nc5CC[C@]4(C)[C@H]3CC[C@@]21C | 75.5%
40 | CCOC(=O)c1ccc2c(c1)[n+](=O)c(C(C)=O)c(C(F)(F)F)n2[O-] | -50.7% (active)
41 | COc1ccc2c(O)cc3c(c2c1)[C@H](CCl)CN3C(=O)c1cc2cc(NC(=O)CCN3CCOCC3)ccc2[se]1 | -7.37% (active)
42 | O=C(/C=C/C12c3ccccc3C(c3ccccc31)C1C(=O)NC(=O)C12)c1cccs1 (stereo not drawn) | 17.3%
43 | O=C1c2cccnc2C(=O)c2c1c(C(=O)OCCCN1CCOCC1)c1ccccn21 | -60% (active)
